# AMA1-RON2 inh = qHTS for Inhibitors of AMA1-RON; Towards Development of Antimalarial Drug Lead: Primary Screen; AlphaScreen AMA1-biotinylated RON2 peptide binding; Potency, µM (top dose mostly 58.2 µM), inactives show at the top dose activity change, negative = inhibition, actives largely listed as inhibitors; 360,000 tested, 0.2% active; AID 720542, 2013;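 further: 0% = vehicle wells and -100% = peptide control; nearly all actives have a fitted effect of over 45% in size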
#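 AMA1 (3D7) with his tag at 25 nM final met compounds first, then biotinylated RON2 peptide at 25 nM; detection used donor plus acceptor beads, 10 µg/mL apiece, read by AlphaScreen after 30 min at room temperature.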
# HCV inh = qHTS Assay for Inhibitors of Hepatitis C Virus (HCV); Huh7.5.1 HCVcc-Cre infection, luciferase reporter, 44 h; 340,000 tested, 3.4% active; Potency, µM (top dose mostly 41.8 µM), for inactives: at the highest dose activity change, negative = inhibition, most hits filed as inhibitors; AID 651820, 2012
#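 Antiviral activity was scored by luciferase reporter output from cells infected with HCVcc-Cre (~0.5 moi) in presence of compound, 44 h infection period, cells seeded 1,000/well 4 h prior.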
# AmpC inh detg = qHTS Inhibitors of AmpC Beta-Lactamase (assay with detergent); P00811; AmpC hydrolysis of nitrocefin, absorbance 480 nm, 0.01% Triton; Potency, µM (doses to about 114 µM), inactives show at the highest dose activity change, negative = inhibition, most hits filed as inhibitors; 370,000 tested, 0.041% active; AID 485294, 2010;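 further: 0% = no-compound wells and -100% = no-enzyme wells; nearly all actives have a fitted effect of over 25% in size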
# Target sequence (P00811 whole entry, looked up): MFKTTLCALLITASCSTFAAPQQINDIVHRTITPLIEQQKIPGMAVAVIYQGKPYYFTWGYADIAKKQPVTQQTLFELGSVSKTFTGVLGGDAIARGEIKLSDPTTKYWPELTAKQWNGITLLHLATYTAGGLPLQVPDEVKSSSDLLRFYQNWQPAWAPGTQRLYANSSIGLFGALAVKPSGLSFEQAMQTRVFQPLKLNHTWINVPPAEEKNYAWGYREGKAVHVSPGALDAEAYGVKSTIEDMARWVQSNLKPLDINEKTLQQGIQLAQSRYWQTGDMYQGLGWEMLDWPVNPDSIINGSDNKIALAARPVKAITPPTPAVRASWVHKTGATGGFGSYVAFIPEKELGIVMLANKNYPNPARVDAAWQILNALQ
#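 20 mM phosphate pH 7.0 + 0.01% (detergent screen) or 0.0001% Triton X-100; 5.3 nM AmpC reagent; cpd preinc 15 min RT; nitrocefin (800 uM stock) to start; A480 q20 s × 4 min; Activity was normalised to no-enzyme and no-compound control wells.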
# AmpC inh no detg = qHTS Inhibitors of AmpC Beta-Lactamase (assay without detergent) | P00811 | AmpC nitrocefin hydrolysis, absorbance 480 nm, 0.0001% Triton | Potency, µM (series often up to 57.1 µM), for the others: at the top dose activity change, negative = inhibition, actives largely listed as inhibitors | 330,000 tested, 0.52% active;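 further: plate controls were no compound for no effect and no enzyme for full effect; nearly all actives have a fitted effect of over 20% in size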
#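 20 mM phosphate pH 7.0 + 0.01% (detergent screen) or 0.0001% Triton X-100; 5.3 nM AmpC reagent; cpd preinc 15 min RT; nitrocefin (800 uM stock) to start; A480 q20 s × 4 min; Activity was normalised to no-enzyme and no-compound control wells.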
# Pf growth 96h = Primary qHTS for delayed death inhibitors of the malarial parasite plastid, 96 hour incubation. P. falciparum luciferase reporter growth, 96 h. Potency, µM (titrated, usually from 28.7 µM), without a hit: top-dose activity change, negative = inhibition, usual class: inhibitors. 320,000 tested, 6.9% active. AID 504834, 2011
#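 Parasite growth measured via integrated firefly luciferase reporter in P. falciparum. Infected erythrocytes at 2% hematocrit, 0.05% parasitemia final were treated 96 hours at 37 C under 5% CO2, and luminescence was read.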
# Pf growth 48h = Primary qHTS for delayed death inhibitors of the malarial parasite plastid, 48 hour incubation; P. falciparum luciferase growth in erythrocytes, 48 h; Potency, µM (doses to about 28.7 µM), inactives show at the highest dose activity change, negative = inhibition, most hits filed as inhibitors; AID 504832, 2011; 310,000 tested, 5.9% active
#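 Growth was read as firefly luciferase luminescence after a 48 h, 37 C, 5% CO2 exposure of compounds to reporter-bearing P. falciparum cultures (0.1% parasitemia, 2% hematocrit final) in Albumax-supplemented RPMI 1640.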
# Starred values were filed as active, the others as inactive; ? = inconclusive; . = no result shown. Compounds with a hit are over-represented: about 11% of the library has one in this group of screens. The call rests on the fitted dose curve; in most records, active means well fitted curve in the direction sought with a large enough effect; inconclusive means small, poorly fitted or top-dose-only effect, or another doubt; inactive means no such curve, though single readings can be large; an effect the other way counts as inactive or inconclusive. Unless noted, on the % scale 0 is the no-effect control and ±100 the full control effect; potency means the concentration at half of the fitted maximal effect.
SMILES,AMA1-RON2 inh,HCV inh,AmpC inh detg,AmpC inh no detg,Pf growth 96h,Pf growth 48h
NC(=O)C1(N2CCCCC2)CCN(C(=O)NC23CC4CC(CC(C4)C2)C3)CC1,32%,18%,0%,-2%,.,?
CC(C)(C)C1CCc2onc(C(=O)Nc3sc4c(c3C#N)CCCC4)c2C1 (configuration not stated),.,.,9%,.,.,.
O=C(O)CC(O)CC(O)/C=C/c1c(C2CC2)nc2ccccc2c1-c1ccc(F)cc1 (configuration not stated),.,.,.,.,-7%,0%
Cc1ccc(S(=O)(=O)c2nnn3c2nc(N2CCOCC2)c2sccc23)cc1C,.,.,4%,.,.,.
Nc1ncnc2c1ncn2[C@@H]1O[C@H](CNCc2ccc(OCc3ccccc3)cc2)[C@@H](O)[C@H]1O,1%,4µM*,.,45%,.,.
CCOc1ccc(/C=N/NC(=O)c2ccc(CSc3nc4ccccc4[nH]3)cc2)cc1,34%,?,-7%,-34%,0%,6%
Cc1ccc(S(=O)(=O)N2CCN(C(=O)c3ccccc3Cc3ccccc3)CC2)c(C)c1,-9%,-29%,-15%,40%,9.3µM*,?
COc1ccc(N2C(=O)C(C)(C)C2c2c(O)ccc3ccccc23)cc1 (configuration not stated),-13%,?,-6%,-14%,-2%,8.3µM*
O=C(NCc1ccc(F)cc1)c1ccc2c(c1)nnn2C1CCCC1,.,.,3%,.,.,.
CC(C)(C)N1C(=O)c2ccc(C(=O)Nc3ccc(C(=O)O)cc3)cc2C1=O,8%,15%,0%,-8%,9.3µM*,-2%
O=C(Nc1ccncc1)C1CCCN(S(=O)(=O)c2cccc3cccnc23)C1 (configuration not stated),0%,?,?,45µM*,5.9µM*,-11%
CN(C(=O)Cn1cc(S(=O)(=O)N2CCN(c3ccccc3F)CC2)c2ccccc2c1=O)c1ccc(Cl)cc1,.,.,15%,.,.,.
O=C(NCCN1C(=O)C2C3C=CC(C3)C2C1=O)Nc1ccccc1O (configuration not stated),-2%,12%,-2%,-6%,9.3µM*,.
Cc1cc(C)c(C#N)c(SCCS(=O)(=O)c2ccc(C(C)(C)C)cc2)n1,-23%,?,-7%,-44%,.,7.4µM*
Cc1c(Cl)cccc1NC(=O)C(=O)NCC(c1cccnc1)N1CCN(c2ccccc2)CC1 (configuration not stated),.,.,-2%,.,.,.
N#Cc1c(N)sc(=S)c2c1CCN(Cc1ccccc1)C2,.,-26%,0%,-23%,130%,10µM*
Cc1c(NC(=O)c2ccccc2F)c(=O)n(-c2ccccc2)n1C,-3%,27%,2%,-2%,?,12%
O=C(O)CCn1c2c(c3ccccc31)C[C@H](NS(=O)(=O)c1ccc(F)cc1)CC2,.,.,.,.,2%,-4%
CCOC(=O)c1c(C)oc2cc(Cl)c(O)c(CN(C)C)c12,0%,?,0%,-21%,?,?
CCOC(=O)CSc1nc2sc3c(c2c(=O)n1-c1ccc(OC)cc1)CC(C(C)C)OC3 (configuration not stated),.,.,12%,.,.,.
CCN(Cc1ccccc1)C(c1ccncc1)c1nnnn1C(C)(C)C (configuration not stated),-9%,13%,?,69%,-2%,?
CC(=O)Nc1ccc(NC(=O)c2ncoc2-c2ccco2)cc1,.,.,-11%,.,.,.
COc1ccc(Cl)cc1NC(=O)Cn1c(=O)n(Cc2cccs2)c(=O)c2cccnc21,.,.,0%,.,.,.
COCCCNC(=O)C1CCC(CNS(=O)(=O)c2ccc3c(c2)CC(C)N3C(=O)C2CC2)CC1 (configuration not stated),12%,6%,2%,103%,13µM*,-4%
